{
  "source": "the supplement of paper PMC8728848",
  "test_in_all_cases": "glycan array binding signal (z-score within array); higher = stronger binding",
  "conditions_in_all_cases": "glycan notation: IUPAC condensed, linker removed",
  "key": {"[1]": {"biological_target": "Fuc(a1-2)Gal(b1-4)GlcNAc(b1-3)Gal(b1-4)GlcNAc", "how_it_was_run": "(§1)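 Arrays were curated from the Consortium for Functional Glycomics database, 3228 in total, and kept only where the protein sequence was available. Binding is expressed as a within-array Z-score. This score was averaged across arrays of the same protein sequence at different concentrations or buffers and across linkers, and negative values can be read as non-binding.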"}, "[2]": {"biological_target": "Fuc(a1-2)Gal(b1-4)GlcNAc(b1-3)Gal(b1-4)GlcNAc(b1-3)Gal(b1-4)GlcNAc", "how_it_was_run": "as §1"}, "Fuc(a1-2)[Gal(a1-3)]Gal": {"biological_target": "Fuc(a1-2)[Gal(a1-3)]Gal", "how_it_was_run": "as §1"}, "[3]": {"biological_target": "Fuc(a1-3)[Gal(b1-4)]GlcNAc(b1-3)Gal(b1-3)[Fuc(a1-4)]GlcNAc", "how_it_was_run": "as §1"}, "[4]": {"biological_target": "Fuc(a1-3)[GalNAc(b1-4)]GlcNAc", "how_it_was_run": "as §1"}, "Gal(a1-3)Gal(b1-4)Glc": {"biological_target": "Gal(a1-3)Gal(b1-4)Glc", "how_it_was_run": "as §1"}, "Gal(a1-3)GalNAc": {"biological_target": "Gal(a1-3)GalNAc", "how_it_was_run": "as §1"}, "[5]": {"biological_target": "Gal(b1-3)GalNAc(b1-4)[Neu5Ac(a2-3)]Gal(b1-4)Glc", "how_it_was_run": "as §1"}, "[6]": {"biological_target": "Gal(b1-4)GlcNAc(b1-6)GalNAc", "how_it_was_run": "as §1"}, "Gal3S(b1-3)GlcNAc": {"biological_target": "Gal3S(b1-3)GlcNAc", "how_it_was_run": "as §1"}, "[7]": {"biological_target": "GalNAc(b1-3)Gal(a1-4)Gal(b1-4)GlcNAc", "how_it_was_run": "as §1"}, "[8]": {"biological_target": "GlcNAc(b1-3)Gal(b1-3)GalNAc", "how_it_was_run": "as §1"}, "[9]": {"biological_target": "GlcNAc(b1-3)Gal(b1-4)GlcNAc", "how_it_was_run": "as §1"}, "[10]": {"biological_target": "GlcNAc(b1-3)[GlcNAc(b1-4)][GlcNAc(b1-6)]GlcNAc", "how_it_was_run": "as §1"}, "Kdn(a2-3)Gal(b1-3)GlcNAc": {"biological_target": "Kdn(a2-3)Gal(b1-3)GlcNAc", "how_it_was_run": "as §1"}, "[11]": {"biological_target": "Man(a1-2)Man(a1-3)[Man(a1-2)Man(a1-6)]Man", "how_it_was_run": "as §1"}, "[12]": {"biological_target": "Man(a1-2)Man(a1-3)[Man(a1-2)Man(a1-6)]Man(a1-6)[Man(a1-2)Man(a1-2)Man(a1-3)]Man(b1-4)GlcNAc(b1-4)GlcNAc", "how_it_was_run": "as §1"}, "[13]": {"biological_target": "Man(a1-3)[Man(a1-6)]Man(a1-6)[Man(a1-3)]Man(b1-4)GlcNAc(b1-4)GlcNAc", "how_it_was_run": "as §1"}, "[14]": {"biological_target": "Man(a1-3)[Man(a1-6)]Man(b1-4)GlcNAc(b1-4)GlcNAc", "how_it_was_run": "as §1"}, "[15]": {"biological_target": "Neu5Ac(a2-3)Gal(b1-3)GalNAc(b1-4)[Neu5Ac(a2-3)]Gal(b1-4)Glc", "how_it_was_run": "as §1"}, "[16]": {"biological_target": "Neu5Ac(a2-3)[Neu5Ac(a2-6)]GalNAc", "how_it_was_run": "as §1"}, "Neu5Ac(a2-6)GalNAc": {"biological_target": "Neu5Ac(a2-6)GalNAc", "how_it_was_run": "as §1"}, "[17]": {"biological_target": "Neu5Ac(a2-8)Neu5Ac(a2-8)Neu5Ac", "how_it_was_run": "as §1"}, "[18]": {"biological_target": "Neu5Ac(a2-8)Neu5Ac(a2-8)Neu5Ac(a2-3)[GalNAc(b1-4)]Gal(b1-4)Glc", "how_it_was_run": "as §1"}, "[19]": {"biological_target": "Neu5Ac(a2-8)Neu5Ac(a2-8)Neu5Ac(a2-8)Neu5Ac(a2-3)[GalNAc(b1-4)]Gal(b1-4)Glc", "how_it_was_run": "as §1"}, "[20]": {"biological_target": "Neu5Gc(a2-3)Gal(b1-4)GlcNAc", "how_it_was_run": "as §1"}},
  "note": "Shown is part of a subset that was picked to be rich in the strongest signals.",
  "data": [
    {"binder": "SrpA (Streptococcus sanguis) (protein) SSKSESTVNSQSASSETNRSSTNNGSTSSSSETARVRKRRATDTTPPTITVPSDIIAYRGEEFEFYFEITDDSGQVKNIELSTFGKPLGLNWLEYSEDNFNVPGNATSDNPLRVRVHGTVPLNEPIPADKNRAQFTRTIRAWDAAGNVSSNITFVIKYRAQTDKYNPADPTITYVDRLSSLSPSEKNAVEAAVRAANPQIPAAARITVSANGTVTITYPDSSTDTITANRVVKDLASSRSALT", "values": [
      {"measurement": "glycan array binding signal (z-score)", "setting": "[1]", "result": -0.109},
      {"measurement": "glycan array binding signal (z-score)", "setting": "[2]", "result": 2.25},
      {"measurement": "glycan array binding signal (z-score)", "setting": "Fuc(a1-2)[Gal(a1-3)]Gal", "result": 0.762},
      {"measurement": "glycan array binding signal (z-score)", "setting": "[3]", "result": -0.157},
      {"measurement": "glycan array binding signal (z-score)", "setting": "[4]", "result": -0.159},
      {"measurement": "glycan array binding signal (z-score)", "setting": "Gal(a1-3)Gal(b1-4)Glc", "result": 0.291},
      {"measurement": "glycan array binding signal (z-score)", "setting": "Gal(a1-3)GalNAc", "result": -0.317},
      {"measurement": "glycan array binding signal (z-score)", "setting": "[5]", "result": -0.532},
      {"measurement": "glycan array binding signal (z-score)", "setting": "[6]", "result": -0.04},
      {"measurement": "glycan array binding signal (z-score)", "setting": "Gal3S(b1-3)GlcNAc", "result": 0.646},
      {"measurement": "glycan array binding signal (z-score)", "setting": "[7]", "result": -0.265},
      {"measurement": "glycan array binding signal (z-score)", "setting": "[8]", "result": 1.6},
      {"measurement": "glycan array binding signal (z-score)", "setting": "[9]", "result": -0.543},
      {"measurement": "glycan array binding signal (z-score)", "setting": "[10]", "result": -0.657},
      {"measurement": "glycan array binding signal (z-score)", "setting": "Kdn(a2-3)Gal(b1-3)GlcNAc", "result": 0.272},
      {"measurement": "glycan array binding signal (z-score)", "setting": "[11]", "result": -0.848},
      {"measurement": "glycan array binding signal (z-score)", "setting": "[12]", "result": -0.332},
      {"measurement": "glycan array binding signal (z-score)", "setting": "[13]", "result": 1.57},
      {"measurement": "glycan array binding signal (z-score)", "setting": "[14]", "result": -0.474},
      {"measurement": "glycan array binding signal (z-score)", "setting": "[15]", "result": -0.383},
      {"measurement": "glycan array binding signal (z-score)", "setting": "[16]", "result": -0.566},
      {"measurement": "glycan array binding signal (z-score)", "setting": "Neu5Ac(a2-6)GalNAc", "result": 5.01},
      {"measurement": "glycan array binding signal (z-score)", "setting": "[17]", "result": -0.629},
      {"measurement": "glycan array binding signal (z-score)", "setting": "[18]", "result": -0.901},
      {"measurement": "glycan array binding signal (z-score)", "setting": "[19]", "result": 2.24},
      {"measurement": "glycan array binding signal (z-score)", "setting": "[20]", "result": -0.45}
    ]}
  ]
}
